Reference: the supplement of paper PMC8007513
Where a name gives a salt, the structure may show the parent alone. ± gives the standard error. The campaign covered roughly 1,300 compounds. About 130 (10%) showed an effect of 50% or more. Only a selection was taken, and strong results are over-represented in it overall.

System: Trichoderma virens ATCC 9645
Test: growth yield (OD600) with compound + IPBC relative to untreated control; higher = less growth inhibition
Settings: compound concentration: 100 uM, IPBC concentration: 200 ng/ml
How it was run: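 Library compounds (100 μM final), with or without a co-applied biocide (200 ng ml^−1), were added to 100 μl aliquots of Trichoderma virens ATCC 9645 spores at 15,000 spores ml^−1 in potato dextrose broth. Cultures were grown at 30 °C in 96-well plates, and OD600 was measured at 40 h and 72 h. Each growth value is a mean of duplicate screens, expressed relative to the control with neither agent.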

Structure (SMILES): CC(N)C12CC3CC(CC(C3)C1)C2 (stereo not given) [Rimantadine Hydrochloride] + CCCCNC(=O)OCC#CI [3-iodo-2-propynyl butylcarbamate (IPBC)]
- growth yield (40 h): 82.76 ± 0.16%
- growth yield (72 h): 89.04 ± 0.1%

Structure (SMILES): CC(=O)[C@@]1(O)CC[C@H]2[C@@H]3C[C@H](C)C4=CC(=O)C=C[C@]4(C)[C@@]3(F)[C@@H](O)C[C@@]21C [Fluorometholone] + CCCCNC(=O)OCC#CI [3-iodo-2-propynyl butylcarbamate (IPBC)]
- growth yield (40 h): 91.3 ± 9.1%
- growth yield (72 h): 88.7 ± 5%

Structure (SMILES): CC(=O)S[C@@H]1CC2=CC(=O)CC[C@]2(C)[C@H]2CC[C@@]3(C)[C@@H](CC[C@@]34CCC(=O)O4)[C@H]12 [Spironolactone] + CCCCNC(=O)OCC#CI [3-iodo-2-propynyl butylcarbamate (IPBC)]
- growth yield (40 h): 85.3 ± 9.1%
- growth yield (72 h): 91.1 ± 7%

Structure (SMILES): Cc1noc(NS(=O)(=O)c2ccc(N)cc2)c1C [Sulfisoxazole] + CCCCNC(=O)OCC#CI [3-iodo-2-propynyl butylcarbamate (IPBC)]
- growth yield (40 h): 77.7 ± 2.7%
- growth yield (72 h): 91.1 ± 1.4%

Structure (SMILES): Cc1cc(C)nc(NS(=O)(=O)c2ccc(N)cc2)n1 [Sulfamethazine sodium salt] + CCCCNC(=O)OCC#CI [3-iodo-2-propynyl butylcarbamate (IPBC)]
- growth yield (40 h): 100 ± 14%
- growth yield (72 h): 98.5 ± 9.1%

Structure (SMILES): CCCCC1(COC(=O)CCC(=O)O)C(=O)N(c2ccccc2)N(c2ccccc2)C1=O [Suxibuzone] + CCCCNC(=O)OCC#CI [3-iodo-2-propynyl butylcarbamate (IPBC)]
- growth yield (40 h): 89.4 ± 2.7%
- growth yield (72 h): 92.71 ± 0.84%

Structure (SMILES): CN1CCC(=C2c3ccccc3CCc3cccnc32)CC1 [Azatadine maleate] + CCCCNC(=O)OCC#CI [3-iodo-2-propynyl butylcarbamate (IPBC)]
- growth yield (40 h): 99.6 ± 2.4%
- growth yield (72 h): 97.43 ± 0.94%

Structure (SMILES): Cc1cc(NS(=O)(=O)c2ccc(N)cc2)no1 [Sulfamethoxazole] + CCCCNC(=O)OCC#CI [3-iodo-2-propynyl butylcarbamate (IPBC)]
- growth yield (40 h): 45.6 ± 1.1%
- growth yield (72 h): 80 ± 1.6%

Structure (SMILES): C1CCC(C(CC2CCCCN2)C2CCCCC2)CC1 (stereo not given) [Perhexiline maleate] + CCCCNC(=O)OCC#CI [3-iodo-2-propynyl butylcarbamate (IPBC)]
- growth yield (40 h): 40.981 ± 7.1e-15%
- growth yield (72 h): 85.27 ± 0.32%

Structure (SMILES): CN(C)[C@@H]1C(O)=C(C(N)=O)C(=O)[C@@]2(O)C(O)=C3C(=O)c4c(O)ccc(Cl)c4[C@@](C)(O)[C@H]3C[C@@H]12 [Chlortetracycline hydrochloride] + CCCCNC(=O)OCC#CI [3-iodo-2-propynyl butylcarbamate (IPBC)]
- growth yield (40 h): 77.2 ± 0.64%
- growth yield (72 h): 84.3 ± 2.1%

Structure (SMILES): CC1CS(=O)(=O)CCN1/N=C/c1ccc([N+](=O)[O-])o1 (stereo not given) [Nifurtimox] + CCCCNC(=O)OCC#CI [3-iodo-2-propynyl butylcarbamate (IPBC)]
- growth yield (40 h): 91.5 ± 12%
- growth yield (72 h): 91.9 ± 6.9%

Structure (SMILES): CCOC(=O)N1CCC(=C2c3ccc(Cl)cc3CCc3cccnc32)CC1 [Loratadine] + CCCCNC(=O)OCC#CI [3-iodo-2-propynyl butylcarbamate (IPBC)]
- growth yield (40 h): 17.3 ± 4%
- growth yield (72 h): 58.7 ± 2.5%

Structure (SMILES): C[N+]1(C)CCOC(O)(c2ccc(-c3ccc(C4(O)C[N+](C)(C)CCO4)cc3)cc2)C1 (stereo not given) [Hemicholinium bromide] + CCCCNC(=O)OCC#CI [3-iodo-2-propynyl butylcarbamate (IPBC)]
- growth yield (40 h): 19.1 ± 0.64%
- growth yield (72 h): 69.4 ± 1.5%

Structure (SMILES): O=C(O)c1cc(-c2ccc(F)cc2F)ccc1O [Diflunisal] + CCCCNC(=O)OCC#CI [3-iodo-2-propynyl butylcarbamate (IPBC)]
- growth yield (40 h): 57.8 ± 1.6%
- growth yield (72 h): 80.65 ± 0.32%

Structure (SMILES): CN(C)CCc1c[nH]c2ccc(C[C@H]3COC(=O)N3)cc12 [Zolmitriptan] + CCCCNC(=O)OCC#CI [3-iodo-2-propynyl butylcarbamate (IPBC)]
- growth yield (40 h): 93.2 ± 4%
- growth yield (72 h): 96.3 ± 4%

Structure (SMILES): Nc1nc(=O)n([C@@H]2CS[C@H](CO)O2)cc1F [(-)-Emtricitabine] + CCCCNC(=O)OCC#CI [3-iodo-2-propynyl butylcarbamate (IPBC)]
- growth yield (40 h): 81.33 ± 0.64%
- growth yield (72 h): 87.5 ± 1.1%

Structure (SMILES): CC(=O)NS(=O)(=O)c1ccc(N)cc1 [Sulfacetamide sodic hydrate] + CCCCNC(=O)OCC#CI [3-iodo-2-propynyl butylcarbamate (IPBC)]
- growth yield (40 h): 91.5 ± 1.3%
- growth yield (72 h): 93.7 ± 0.94%

Structure (SMILES): CN1C(C(=O)Nc2ccccn2)=C(O)c2sccc2S1(=O)=O [Tenoxicam] + CCCCNC(=O)OCC#CI [3-iodo-2-propynyl butylcarbamate (IPBC)]
- growth yield (40 h): 83.1 ± 2.1%
- growth yield (72 h): 94.08 ± 0.1%

Structure (SMILES): CC[C@]12CCCN3CCc4c(n(c5ccccc45)[C@@](O)(C(=O)OC)C1)[C@@H]32 [Vincamine] + CCCCNC(=O)OCC#CI [3-iodo-2-propynyl butylcarbamate (IPBC)]
- growth yield (40 h): 86.2 ± 1.4%
- growth yield (72 h): 91 ± 1.7%

Structure (SMILES): C[C@H](CS)C(=O)N1CCC[C@H]1C(=O)O [Captopril] + CCCCNC(=O)OCC#CI [3-iodo-2-propynyl butylcarbamate (IPBC)]
- growth yield (40 h): 90.1 ± 1.1%
- growth yield (72 h): 90.1 ± 1.1%

Structure (SMILES): C[C@H](Cc1cc2c(c(C(N)=O)c1)N(CCCO)CC2)NCCOc1ccccc1OCC(F)(F)F [Silodosin] + CCCCNC(=O)OCC#CI [3-iodo-2-propynyl butylcarbamate (IPBC)]
- growth yield (40 h): 87 ± 1.3%
- growth yield (72 h): 92.6 ± 0.94%

Structure (SMILES): Clc1ccc2c(c1)CCc1cccnc1C2=C1CCNCC1 [Desloratadine] + CCCCNC(=O)OCC#CI [3-iodo-2-propynyl butylcarbamate (IPBC)]
- growth yield (40 h): 56.2 ± 0.64%
- growth yield (72 h): 89.7 ± 1.4%

Structure (SMILES): C=C(C)[C@@H]1[C@H]2OC(=O)[C@@H]1[C@]1(O)C[C@H]3O[C@]34C(=O)O[C@H]2[C@]14C [Picrotoxinin] + CCCCNC(=O)OCC#CI [3-iodo-2-propynyl butylcarbamate (IPBC)]
- growth yield (40 h): 96.3 ± 11%
- growth yield (72 h): 97.1 ± 8.2%

Structure (SMILES): C=C1CC[C@@]2(O)[C@H]3Cc4ccc(O)c5c4[C@@]2(CCN3CC2CC2)[C@H]1O5 [Nalmefene hydrochloride] + CCCCNC(=O)OCC#CI [3-iodo-2-propynyl butylcarbamate (IPBC)]
- growth yield (40 h): 104 ± 15%
- growth yield (72 h): 103 ± 8.3%

Structure (SMILES): Cc1cccc(C)c1NC(=O)C1CCCCN1C (stereo not given) [Mepivacaine hydrochloride] + CCCCNC(=O)OCC#CI [3-iodo-2-propynyl butylcarbamate (IPBC)]
- growth yield (40 h): 91.3 ± 3.3%
- growth yield (72 h): 96.3 ± 4%
